Experimental data: the supplement of paper PMC11006884
About 6,500 targets were measured; listed, in parts, are those with a hit and a random draw of the rest. About 2% of all pairs of compound and target were hits.

Each target was assayed with COC(=O)C#Cc1ccccc1 [methyl 3-phenylpropiolate] (assay: log2 ratio of iodoacetamide-alkyne labeling of the cysteine site, DMSO over compound (competition); higher = stronger covalent engagement of the cysteine by the compound, active = 1 or more). Details: 500 µM; treatment time 1 h; system: HEK293T cell lysate.
Outline: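 Three replicates, each with duplicate channels, were prepared from HEK293T lysate (2 mg/mL) treated with vehicle or electrophile at 500 µM for 1 h at ambient temperature. Iodoacetamide alkyne was then applied for 1 h, and samples were clicked to sCIP-TMT reagents, pooled, trypsin-digested overnight at 37 °C, enriched on streptavidin, acid-eluted and analysed on Orbitrap Eclipse LC-MS/MS with FAIMS, with FragPipe quantification. The log2 competition ratio per cysteine is the mean control-channel divided by the mean compound-channel reporter intensity. Cysteines quantified in only one replicate were left out.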

Chain of UniProt Q9NR33 (Q9NR33 whole entry): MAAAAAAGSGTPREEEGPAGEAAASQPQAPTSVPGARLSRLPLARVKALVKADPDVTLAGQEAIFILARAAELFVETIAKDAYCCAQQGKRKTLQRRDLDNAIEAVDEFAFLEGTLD
Chain of UniProt Q9Y570 (Q9Y570 whole entry, looked up): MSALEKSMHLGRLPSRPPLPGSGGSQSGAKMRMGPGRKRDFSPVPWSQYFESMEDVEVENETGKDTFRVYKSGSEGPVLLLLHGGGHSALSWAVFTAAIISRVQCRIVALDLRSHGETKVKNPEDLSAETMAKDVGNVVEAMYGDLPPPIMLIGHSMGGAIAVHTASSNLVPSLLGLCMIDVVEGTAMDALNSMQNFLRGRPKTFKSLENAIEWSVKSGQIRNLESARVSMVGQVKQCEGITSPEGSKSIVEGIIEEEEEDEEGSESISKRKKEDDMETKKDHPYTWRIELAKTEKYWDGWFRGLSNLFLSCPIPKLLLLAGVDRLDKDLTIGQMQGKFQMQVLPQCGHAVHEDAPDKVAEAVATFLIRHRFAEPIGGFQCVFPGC
Chain of UniProt Q9BYW2 (Q9BYW2 whole entry, looked up): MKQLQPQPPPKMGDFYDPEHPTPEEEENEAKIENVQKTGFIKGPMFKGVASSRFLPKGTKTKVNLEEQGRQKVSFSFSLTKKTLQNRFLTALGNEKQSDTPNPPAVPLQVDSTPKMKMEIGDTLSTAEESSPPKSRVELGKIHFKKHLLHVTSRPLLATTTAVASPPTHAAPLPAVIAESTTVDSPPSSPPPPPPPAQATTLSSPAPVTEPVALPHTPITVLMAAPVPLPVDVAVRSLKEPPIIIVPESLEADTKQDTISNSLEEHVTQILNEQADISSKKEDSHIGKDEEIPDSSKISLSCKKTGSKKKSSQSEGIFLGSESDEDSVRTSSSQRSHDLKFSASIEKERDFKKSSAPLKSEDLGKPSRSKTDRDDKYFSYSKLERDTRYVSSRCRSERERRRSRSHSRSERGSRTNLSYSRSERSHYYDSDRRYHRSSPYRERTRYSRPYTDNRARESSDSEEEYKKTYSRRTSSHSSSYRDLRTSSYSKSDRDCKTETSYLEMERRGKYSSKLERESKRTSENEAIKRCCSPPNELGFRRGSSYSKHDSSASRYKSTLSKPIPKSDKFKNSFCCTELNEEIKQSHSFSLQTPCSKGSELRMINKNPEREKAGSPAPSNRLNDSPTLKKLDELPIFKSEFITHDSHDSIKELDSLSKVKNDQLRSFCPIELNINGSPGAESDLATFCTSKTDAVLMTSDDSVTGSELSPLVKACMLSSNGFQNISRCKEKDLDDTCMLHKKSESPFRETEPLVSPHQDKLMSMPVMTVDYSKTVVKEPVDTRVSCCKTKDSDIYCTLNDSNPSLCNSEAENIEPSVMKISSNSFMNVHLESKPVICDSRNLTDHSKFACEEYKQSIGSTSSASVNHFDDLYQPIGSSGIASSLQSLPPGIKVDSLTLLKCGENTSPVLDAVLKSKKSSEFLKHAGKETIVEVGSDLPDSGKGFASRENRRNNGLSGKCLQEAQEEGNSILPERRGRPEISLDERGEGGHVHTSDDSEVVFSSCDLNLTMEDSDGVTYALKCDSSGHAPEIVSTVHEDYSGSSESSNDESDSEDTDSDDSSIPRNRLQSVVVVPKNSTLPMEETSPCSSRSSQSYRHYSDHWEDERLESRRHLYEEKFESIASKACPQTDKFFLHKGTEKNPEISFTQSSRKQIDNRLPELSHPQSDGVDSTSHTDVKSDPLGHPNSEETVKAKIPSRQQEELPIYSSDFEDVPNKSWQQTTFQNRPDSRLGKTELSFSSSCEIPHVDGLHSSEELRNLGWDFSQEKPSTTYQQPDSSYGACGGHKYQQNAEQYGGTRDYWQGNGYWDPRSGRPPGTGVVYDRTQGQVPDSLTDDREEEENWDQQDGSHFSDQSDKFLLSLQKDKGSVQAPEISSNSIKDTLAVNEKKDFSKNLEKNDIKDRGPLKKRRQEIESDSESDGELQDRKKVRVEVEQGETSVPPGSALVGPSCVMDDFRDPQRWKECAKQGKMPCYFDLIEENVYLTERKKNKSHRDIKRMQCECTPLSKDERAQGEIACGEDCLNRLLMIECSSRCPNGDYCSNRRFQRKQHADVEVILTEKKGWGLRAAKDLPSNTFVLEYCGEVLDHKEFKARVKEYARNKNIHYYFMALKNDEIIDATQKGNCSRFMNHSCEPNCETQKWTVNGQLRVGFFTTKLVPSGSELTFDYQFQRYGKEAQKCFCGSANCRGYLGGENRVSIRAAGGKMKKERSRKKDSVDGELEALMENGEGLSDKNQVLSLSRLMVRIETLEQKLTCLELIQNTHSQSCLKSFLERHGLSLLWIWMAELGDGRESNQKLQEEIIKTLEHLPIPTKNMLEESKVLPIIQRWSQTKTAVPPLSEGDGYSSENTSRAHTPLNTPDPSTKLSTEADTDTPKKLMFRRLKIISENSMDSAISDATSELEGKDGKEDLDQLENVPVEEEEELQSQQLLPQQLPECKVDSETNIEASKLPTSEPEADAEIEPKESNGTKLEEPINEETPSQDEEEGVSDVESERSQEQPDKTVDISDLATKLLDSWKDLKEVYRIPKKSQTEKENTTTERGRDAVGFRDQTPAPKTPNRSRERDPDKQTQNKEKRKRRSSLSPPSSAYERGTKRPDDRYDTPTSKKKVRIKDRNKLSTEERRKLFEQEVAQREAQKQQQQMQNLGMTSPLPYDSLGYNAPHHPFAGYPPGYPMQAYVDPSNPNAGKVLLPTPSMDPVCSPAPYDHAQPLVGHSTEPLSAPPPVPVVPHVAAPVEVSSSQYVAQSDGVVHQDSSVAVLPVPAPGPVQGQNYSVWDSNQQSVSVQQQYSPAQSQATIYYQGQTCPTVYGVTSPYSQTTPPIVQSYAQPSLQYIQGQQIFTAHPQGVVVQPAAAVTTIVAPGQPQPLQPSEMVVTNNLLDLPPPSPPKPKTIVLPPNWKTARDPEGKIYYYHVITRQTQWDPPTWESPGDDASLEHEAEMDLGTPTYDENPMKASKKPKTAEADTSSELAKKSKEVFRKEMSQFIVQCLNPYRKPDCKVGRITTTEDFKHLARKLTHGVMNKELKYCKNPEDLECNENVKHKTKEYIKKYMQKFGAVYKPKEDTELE
Chain of UniProt Q9NR50 (Q9NR50 whole entry, looked up): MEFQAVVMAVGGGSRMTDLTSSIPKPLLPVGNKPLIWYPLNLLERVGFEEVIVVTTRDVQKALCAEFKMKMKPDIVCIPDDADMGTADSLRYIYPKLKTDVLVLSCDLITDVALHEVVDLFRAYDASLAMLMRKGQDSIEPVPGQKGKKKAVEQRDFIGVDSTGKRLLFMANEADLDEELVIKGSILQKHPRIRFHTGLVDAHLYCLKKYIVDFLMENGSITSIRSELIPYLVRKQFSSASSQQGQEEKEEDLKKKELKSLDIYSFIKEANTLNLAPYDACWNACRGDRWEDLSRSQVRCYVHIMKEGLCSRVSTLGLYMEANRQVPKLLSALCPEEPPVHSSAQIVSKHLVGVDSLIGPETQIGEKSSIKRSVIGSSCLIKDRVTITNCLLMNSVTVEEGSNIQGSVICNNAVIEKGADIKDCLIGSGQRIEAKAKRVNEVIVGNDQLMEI
Chain of UniProt Q9UER7 (Q9UER7 whole entry, looked up): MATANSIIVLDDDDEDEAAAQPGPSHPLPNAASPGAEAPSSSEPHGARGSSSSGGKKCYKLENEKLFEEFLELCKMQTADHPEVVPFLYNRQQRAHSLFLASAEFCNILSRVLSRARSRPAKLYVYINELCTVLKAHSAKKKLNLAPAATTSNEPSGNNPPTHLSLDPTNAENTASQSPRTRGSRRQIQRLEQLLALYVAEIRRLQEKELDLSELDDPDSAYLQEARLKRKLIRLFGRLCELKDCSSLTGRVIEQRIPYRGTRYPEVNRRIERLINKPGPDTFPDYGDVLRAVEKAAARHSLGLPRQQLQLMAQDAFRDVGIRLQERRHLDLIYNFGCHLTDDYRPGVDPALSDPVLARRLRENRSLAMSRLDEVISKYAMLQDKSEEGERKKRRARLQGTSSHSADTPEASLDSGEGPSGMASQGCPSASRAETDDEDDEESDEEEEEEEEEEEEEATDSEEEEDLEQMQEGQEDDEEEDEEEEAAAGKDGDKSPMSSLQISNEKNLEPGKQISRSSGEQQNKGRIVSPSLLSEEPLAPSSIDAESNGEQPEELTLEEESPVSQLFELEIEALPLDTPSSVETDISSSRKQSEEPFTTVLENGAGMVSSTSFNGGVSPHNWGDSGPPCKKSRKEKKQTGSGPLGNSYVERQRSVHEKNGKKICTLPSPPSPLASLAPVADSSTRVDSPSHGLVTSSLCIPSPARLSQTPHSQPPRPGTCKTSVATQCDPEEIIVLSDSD
Chain of UniProt Q9Y3C8 (Q9Y3C8 whole entry): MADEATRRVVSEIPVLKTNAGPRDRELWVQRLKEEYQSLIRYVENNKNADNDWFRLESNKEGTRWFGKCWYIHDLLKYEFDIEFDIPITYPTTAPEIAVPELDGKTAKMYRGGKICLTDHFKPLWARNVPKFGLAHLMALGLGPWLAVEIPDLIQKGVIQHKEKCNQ
Chain of UniProt Q9UHQ4 (Q9UHQ4 whole entry): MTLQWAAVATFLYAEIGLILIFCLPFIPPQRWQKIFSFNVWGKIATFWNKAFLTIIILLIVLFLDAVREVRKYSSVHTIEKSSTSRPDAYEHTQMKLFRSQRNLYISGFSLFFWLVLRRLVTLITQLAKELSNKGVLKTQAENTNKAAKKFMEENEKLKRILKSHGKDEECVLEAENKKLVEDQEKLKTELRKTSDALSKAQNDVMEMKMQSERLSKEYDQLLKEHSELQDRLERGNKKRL
Chain of UniProt Q9UBW8 (Q9UBW8 whole entry): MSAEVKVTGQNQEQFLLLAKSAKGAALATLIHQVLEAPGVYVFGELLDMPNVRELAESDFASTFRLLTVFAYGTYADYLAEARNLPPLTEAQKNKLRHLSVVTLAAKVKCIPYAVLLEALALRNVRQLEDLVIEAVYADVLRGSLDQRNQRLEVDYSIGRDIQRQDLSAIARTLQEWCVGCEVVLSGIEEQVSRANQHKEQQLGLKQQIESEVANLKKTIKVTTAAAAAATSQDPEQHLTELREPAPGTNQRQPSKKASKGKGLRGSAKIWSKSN

Target	log2 ratio of iodoacetamide-alkyne labeling
UFC1 C116 (UniProt Q9Y3C8)	0.115 (inactive)
POLE4 C84 (UniProt Q9NR33)	-0.0179 (inactive)
UniProt Q9BYV8_C171	0.361 (inactive)
EIF2B3 C64 (UniProt Q9NR50)	0.548 (inactive)
KBTBD4 C455 (UniProt Q9NVX7)	0.248 (inactive)
SETD2 C958 (UniProt Q9BYW2)	1.02 (active)
PPME1 C381 (UniProt Q9Y570)	1.48 (active)
UniProt Q9Y678_C129	0.51 (inactive)
NOTCH3 C134 (UniProt Q9UM47)	1.63 (active)
UBE2O C406 (UniProt Q9C0C9)	1.46 (active)
UniProt Q9BVS4_C449	1.18 (active)
BCAP29 C171 (UniProt Q9UHQ4)	1.1 (active)
UniProt Q9HBK9_C32	1.1 (active)
DAXX C720 (UniProt Q9UER7)	1.35 (active)
SPATA5L1 C78 (UniProt Q9BVQ7)	0.204 (inactive)
NAT10 C489 (UniProt Q9H0A0)	0.0616 (inactive)
ASPSCR1 C224 (UniProt Q9BZE9)	1.02 (active)
COPS7A C110 (UniProt Q9UBW8)	0.0698 (inactive)
